“And” between values parts separate entries of the source, which are not always exact repeats. Equal values may be shown once. About 79,000 compounds went through this panel and 15% of them were active in at least one assay; those are over-represented in the sample as a whole. A number with no mark means an inactive call. The source made the active and inactive calls. Rule as the data show it: active = growth inhibition above about 70%; inactive = the rest.
Experiments:
[1] = NCI Yeast Anticancer Drug Screen. Data for the rad50 strain (AID 155);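 also: 0% = growth of vehicle-only cultures of the same strain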; settings: S. cerevisiae rad50 strain growth inhibition; at 50.0 µM; hits give high values
Outline: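 Readout: growth inhibition relative to vehicle-treated cultures. Compound exposure was carried out in a genetically defined yeast strain deficient in DNA damage repair.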

[2] = NCI Yeast Anticancer Drug Screen. Data for the mec2-1 strain (AID 157); settings: S. cerevisiae mec2-1 strain, at 50.0 µM, hits give high values
Outline: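 Mutant yeast (mec2-1) grown with compound; growth inhibition relative to vehicle control reported.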

[3] = NCI Yeast Anticancer Drug Screen. Data for the sgs1 mgt1 strain (AID 161);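 also: 0% = growth of cultures given vehicle only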; settings: S. cerevisiae sgs1 mgt1 strain, at 50.0 µM, hits give high values
Outline: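 Yeast cells carrying a defined DNA-repair defect were exposed to test compounds. Growth inhibition was measured relative to vehicle-treated controls.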

[4] = NCI Yeast Anticancer Drug Screen. Data for the cln2 rad14 strain (AID 165);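 also: 0% = growth equal to vehicle treated cultures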; settings: S. cerevisiae cln2 rad14 strain, at 50.0 µM, hits give high values
Outline: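 Readout is yeast growth inhibition versus vehicle-treated controls, using a strain with cln2 and rad14 alterations exposed to compound.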

[5] = NCI Yeast Anticancer Drug Screen. Data for the bub3 strain (AID 167); settings: S. cerevisiae bub3 mutant strain, at 50.0 µM, hits give high values
Outline: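 Readout: yeast growth inhibition, expressed relative to vehicle-only wells. The test organism is a mutant strain from a panel with lesions in DNA repair or checkpoint genes.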

[6] = NCI Yeast Anticancer Drug Screen. Data for the mlh1 rad18 strain (AID 175); settings: S. cerevisiae mlh1 rad18 strain growth inhibition; at 50.0 µM; hits give high values
Outline: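 Genetically defined yeast (DNA repair-deficient) exposed to compounds; growth inhibition determined relative to vehicle.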

SMILES	growth inhibition [1]	growth inhibition [2]	growth inhibition [3]	growth inhibition [4]	growth inhibition [5]	growth inhibition [6]
O=C(Nc1ccccc1Cl)OCC(Cl)(Cl)Cl	-15.3%	2%	16.1%	-19.9%	19.8%	-11.2%
[Se]=P(N1CCCCC1)(N1CCCCC1)N1CCCCC1	21.6%	2.75%	6.4%	6.55%	11.4%	10.2%
CC(COC(=O)NCc1ccc(Cl)cc1Cl)OC(N)=O (stereo not given)	2.6%	0.35%	4.25%	-12.8%	-5%	-8.65%
COc1cccc(N2C(=O)C3C(C2=O)C2(Cl)C(Cl)=C(Cl)C3(Cl)C2(Cl)Cl)c1 (stereo not given)	58.4%	45.2%	53.5%	10.1%	19.4%	49.8%
COc1ccc(CC(N)C(=O)O)cc1N(CCCl)CCCl (stereo not given)	-0.2% and -0.5%	-0.55% and -7.45%	-11.2% and -6.65%	-6.55% and -9.85%	2.25% and 7.75%	-9.25% and -7.2%
O=S1(=O)c2ccccc2-c2ccccc21	-5%	-7.95%	-13.8%	-3.5%	-11.6%	5.65%
c1ccc(CCN2CCOCC2)nc1	17.3%	1.6%	-8.95%	52%	4.55%	3.85%
CCC(C)CC(C)N (stereo not given)	0.6%	2.7%	14.5%	2.65%	-2.45%	9.15%
CC(=O)O	2.15%	-13%	7.5%	4.05%	1.45%	0.55%
CC1=C(O)C(=O)[C@@H]2O[C@@H]2C1=O	42%	29.6%	43.8%	14%	31.3%	-35.4%
COc1ccc(C(=O)Cc2c(C(=O)c3ccccc3)c3ccccc3n2C(=O)c2ccccc2)cc1	-2.45%	-18.5%	-9.5%	-57.6%	-23.4%	5.75%
CC1(C)CN=C(Nc2ccc(F)c(F)c2)S1	4.3%	3.8%	12.1%	15.3%	-12.8%	-19.6%
CC(C)[C@H](C)/C=C/[C@@H](C)C1CC[C@H]2[C@@]34C=C[C@]5(C[C@@H](O)CC[C@]5(C)[C@H]3CC[C@]12C)OO4 (stereo not given in full)	11.8%	19%	-13.2%	2.15%	-20.4%	-31.6%
CCCCCCN1C(C)C1C(C)C (stereo not given)	5.7%	12.2%	2.25%	-3.8%	-4.15%	1.6%
O=NN1CCOC1=NC1CCCCC1	-3.65%	-12.2%	-11.2%	-63%	-22.7%	-9%
CN(C/C=C/CN(C)N=O)N=O	10.1%	2.05%	3.75%	-16.9%	20.4%	1.05%
O=C(NCCc1ccc([N+](=O)[O-])cc1)c1ccc(S(=O)(=O)F)cc1	1.9%	12.7%	6.5%	3%	19.4%	8.05%
O=C1CC(c2cccc(Br)c2)n2cccc21 (stereo not given)	9.9%	-1.1%	9.95%	37.5%	13.8%	-5.7%
O=[N+]([O-])c1ccc(CCBr)cc1	28.8% and 30.2%	1.25% and 37.6%	13.4% and 34%	17.1% and 11.8%	36.3% and 3.2%	17.6% and -2.15%
CCC[CH2][Sn]([CH3])([CH3])[CH2]CC[N+](C)(C)C	21.3%	5.55%	16.9%	45%	10.8%	13.5%

SMILES	growth inhibition [1]	growth inhibition [2]	growth inhibition [3]	growth inhibition [4]	growth inhibition [5]	growth inhibition [6]
COc1ccc(CCNC2(C#N)CCCCC2)cc1OC	-9.5%	-29.8%	0.05%	10.2%	-5.75%	-5.25%
c1ccc2c(c1)CC1OCN3CN(COC4Cc5ccccc5CC43)C1C2 (stereo not given)	0.75%	-4.7%	1.2%	-5.9%	-1.45%	-7.15%
O=C1C2CCC(C2)[CH]1[Hg][Cl] (stereo not given)	99.4% (active)	99.7% (active)	99.5% (active)	99% (active)	99.3% (active)	99.5% (active)
O=C([O-])CN(CCN(CC(=O)[O-])CC(=O)O)CC(=O)O.[Fe+5].[Na+]	-12.6%	-13.3%	0.35%	-35.8%	-2.85%	-8.4%
COc1ccc2c(c1OC)CC(N)C2O (stereo not given)	9%	3.55%	7.8%	4.3%	15.2%	3.25%
Cc1ccc2n[se]nc2c1	11.6%	-15.4%	-16.8%	-0.3%	-15.1%	-8.15%
O=C([CH-]C(=O)C(F)(F)F)c1ccco1.O=C([CH-]C(=O)C(F)(F)F)c1ccco1.O=C([CH-]C(=O)C(F)(F)F)c1ccco1.[Ru+3]	8.2%	-11%	-19.6%	-11.6%	1.95%	11.7%
Cc1cc(NC(=O)CCc2ccc(N3C(N)=NC(N)=NC3(C)C)cc2Cl)ccc1S(=O)(=O)F	72.5% (active)	94.1% (active)	94.7% (active)	4.55%	54%	83.3% (active)
Cc1cc(Cl)nc(N)n1	-5.3%	4.55%	-5.4%	-13.9%	10.1%	-21.4%
CC1NC1c1ccccc1 (stereo not given)	-13.6%	-29.3%	-6.85%	-20.4%	-11.8%	-19.4%
CCNCCC1(CC)C(=O)NC(=O)NC1=O	-22.2%	-16.8%	-27.4%	2.2%	-43.7%	-10.6%
O=C(O)/C=C\c1c[nH]c2ccccc12 (tested in a mixture with another compound)	-3.3%	-7.35%	-13.4%	0.95%	-10.8%	-12.2%
O=C1CC2(CCNCC2)C(=O)N1N1CCOCC1	19.6%	-0.15%	5.4%	7.55%	2.6%	6%
NC(=O)c1ccc([As](O)O)cc1N	-0.05%	-4.9%	-12.5%	-4.75%	-11.5%	-9.1%
O=NNc1ccc(Br)cn1	-2.7%	-6.25%	5.7%	-0.85%	-0.35%	4.2%
c1ccc(N2CCNCC2)nc1	-6.4%	-4.3%	9.2%	6.9%	8.25%	0.15%
N#Cc1ccc(N)cc1	-2.9%	-7.9%	-37.5%	-10.8%	-18.4%	-16.8%
N#CCc1ccc(Br)cc1	0.2%	0.8%	5.65%	-16.9%	-14.9%	5.8%
O=c1nc2n(CCN(CCCl)CCCl)c3cc(Cl)c(Cl)cc3nc-2c(=O)[nH]1	38%	-1.65%	45%	34.6%	3.65%	26.4%
COC1=CC(=Nc2ccc(N(CCCl)CCCl)cc2)C=CC1=O	17.6%	26.8%	14.3%	11.4%	15.1%	28.6%
